An excerpt weighted towards active compounds, which were near 3.9% of everything screened.
HT1080-NT tox – kills 2HG-producing HT-1080-NT fibrosarcoma cells; HT-1080-NT fibrosarcoma viability, CellTiter-Glo ATP luminescence, 48 h; Potency, µM (series often up to 46.1 µM), inactives show at the top dose activity, negative = less viability, actives largely listed as cytotoxic; actives 1.6% (n = 360,000);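 also: NT is the 2HG producing partner of a matched IDH1 knockdown line; 0% = DMSO-treated cells and -100% = media-only wells without cells; nearly all actives have a fitted effect of over 55% in size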
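HT-1080-NT; 750 cells/well; 5% FBS RPMI; 48 h compound, 37 degrees C; CellTiter-Glo luminescence; curve fitting and curve-class assignment.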
HT1080 IDH1KD tx – kills HT-1080 cells with IDH1 knockdown; Potency, µM (doses to about 46.1 µM), for the others: top-dose activity, negative = toxicity, most hits filed as cytotoxic; HT-1080 IDH1 knockdown viability, ATP luminescence, 48 h; actives 2% (n = 360,000);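 also: 0% = DMSO wells and -100% = cell-free medium wells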
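Knockdown cells (IDH1KD HT-1080) received compounds 2 h after plating at 750 cells/well and were kept 48 h at 37 °C in 5% FBS RPMI. A CellTiter-Glo luminescence read gave % activity for curve fitting.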
ATXN2 expr inh – ATXN2 expression inhibition; actives 0.72% (n = 360,000); Potency, µM (top dose mostly 57 µM), without a hit: top-dose activity change, negative = inhibition, hits mostly inhibitors; HEK-293 ATXN2-luciferase reporter, luminescence, 24 h; AID 1745845; also: % is scaled to controls: 0 for no effect and ±100 for the full control effect; nearly all actives have a fitted effect of over 55% in size
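qHTS (up to 57 uM final) was run with 24 h compound exposure of reporter cells at 37 °C. Each well was multiplexed: SteadyGlo luminescence measured ATXN2-luciferase expression after a fluorogenic Gly-Phe-AFC viability readout (25 uM final).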
HepG2 tox – counter-screen for TGF-b inhibitors: cytotoxicity in HepG2 cells. AID 588856. actives 0.76% (n = 410,000). HepG2 CAGA-GFP viability, ATP luminescence, 18 h. Potency, µM (titrated, usually from 46.1 µM), for inactives: at the highest dose activity change, negative = cytotoxicity, most hits filed as cytotoxic
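CellTiter-Glo luminescence gave cytotoxicity after 18 hours at 37 degrees C. The cells were HepG2 CAGA-GFP in 1% FBS DMEM, stimulated with 500 pg/mL TGF-beta after compound addition. %Activity was normalised to no-cell wells (complete cell-killing) and DMSO (no toxicity), and curves were fitted and classified.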
ATXN viability – cell viability loss in ATXN counter-screen; actives 0.49% (n = 400,000); Potency, µM (titrated, usually from 56.7 µM), actives largely listed as cytotoxic; S2 cells (HEK-293 line with an ATXN2-luciferase reporter) viability, CellTiter-Fluor protease fluorescence, 24 h; also: nearly all actives have a fitted effect of over 40% in size
TGFb SMAD3 inh – inhibitors of TGF-b signaling; HepG2 CAGA-GFP TGF-b/SMAD3 reporter, GFP fluorescence, 18 h; TGF-beta stimulated, 500 pg/mL final; Potency, µM (doses to about 46.1 µM), inactives show top-dose activity, negative = inhibition, hits mostly inhibitors; actives 1.2% (n = 410,000); AID 588855; also: % is scaled to controls: 0 for no effect and ±100 for the full control effect; nearly all actives have a fitted effect of over 65% in size
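Inhibition of TGF-beta-driven CAGA-GFP reporter expression in HEPG2 cells is measured by cellular GFP fluorescence after 18 h stimulation with 500 pg/mL recombinant TGF-beta in 1% FBS medium at 37 degrees C.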
Active calls of the source: *; i = inactive; ? = inconclusive; . = no result given; ! = not confirmed by another sample; [ ] = another dose, or the depositor's remark. Calls follow the shape of the dose curve; as a rule, active = well fitted curve in the direction sought with a large enough effect; inconclusive = small, poorly fitted or top-dose-only effect, or another doubt; inactive = no such curve, though single readings can be large; an effect the other way counts as inactive or inconclusive. Potency is read from the fitted curve at half-maximal effect.

SMILES	HT1080-NT tox	HT1080 IDH1KD tx	ATXN2 expr inh	HepG2 tox	ATXN viability	TGFb SMAD3 inh
c1ccc(C[C@H]2CN=C(Nc3ccccc3)N2CC2CCC2)cc1	-4.8%	-23.6%	-17.5%	-11.9%	i	7.2%
CSc1ccc(C2c3c(-c4ccccc4O)n[nH]c3C(=O)N2Cc2ccncc2)cc1 (stereo unspecified)	.	.	0.0%	-31.1%	.	?
Cc1ccc(C(=O)c2cc([N+](=O)[O-])ccc2N2CCOCC2)c(C)c1	?	?	-4.7%	29.6%	?	?
Cc1ccc(C(=O)N2CCc3cc(CNS(=O)(=O)c4ccc(Cl)s4)ccc32)cc1	.	.	.	-69.0%	.	?
NC(CCc1ccccc1)c1csc(NC(=O)NCCc2ccccc2)n1 (stereo unspecified)	16.4µM*	16.4µM*	-26.7%	-78.7%	i	?
Cc1ccc(S(=O)(=O)c2nnn3c2nc(NC(C)C)c2sccc23)cc1	.	.	.	15.8µM*	.	10µM*
CCOc1ccc(OCc2cccc(C(=O)N3CCCC3)c2)cc1	-5.9%	9.2%	7.94µM*	0.5%	i	-13.8%
CCc1ccc(C(=O)Nc2cc(CN3CCN(C)CC3)cc(C(F)(F)F)c2)cc1C#Cc1cnc2ccnn2c1	.	.	24.3µM*	.	.	.
COc1ccc(C(=O)N2CCCc3ccccc32)cc1Br	3.5%	7.1%	-4.7%	-4.3%	0.224µM*	2.1%
COc1ccc(/C=N\NC(=O)c2ccccc2F)cc1COc1ccc(F)cc1	-17.0%	-14.0%	1.7%	-13.4%	i	-10.7%
CCCNC1=C(N(C(C)=O)c2cccc(F)c2)C(=O)c2ccccc2C1=O	8.2µM*	4.61µM*	28.2µM*	7.94µM*	.	?
CCSc1ncc(Cl)c(C(=O)Nc2c(C(=O)Nc3cccc(C)c3)oc3ccccc23)n1	.	.	.	-14.2%	.	.
CCCCN(C)CCCNC(=O)C1CCN(c2nc3ccc(CC)cc3s2)CC1	.	.	?	14.1µM*	.	?
Cc1ncc2c(c1CNC(=O)/C=C/c1cccs1)CCN(C(=O)c1c(C)noc1C)C2	.	.	.	.	i	.
COc1ccc(NC(=S)NC(NC(=O)c2cccc(C)c2)C(Cl)(Cl)Cl)c([N+](=O)[O-])c1 (stereo unspecified)	?	?	24.2%	-37.1%	i	-13.2%
O=[N+]([O-])c1ccc(N2CCN(Cc3ccccc3)CC2)s1	-12.1%	-4.1%	5.2%	-13.1%	i	-5.8%
COC(=O)c1ccccc1NC(=O)CSc1nc(-c2ccco2)cc(C(F)(F)F)n1	?	3.55µM*	-19.5%	-2.6%	?	1.7%
COc1ccc(CC2C(=O)Nc3ccc(Br)cc32)cc1OC (stereo unspecified)	.	.	.	15.8µM*	.	-18.8%
Cc1ccc(C(=O)Nc2ccc3c(c2)OCCO3)cc1	-4.0%	-19.4%	12.6µM*	-26.4%	i	17.2%
Cc1ccc(CN2CCC(c3nc4ccc(Cl)cc4[nH]3)CC2)cc1	?	-19.2%[9.24 µM]	?	-84.1%	i	?
Fc1cc(Br)ccc1Nc1c2c(nc3nc(-c4cccs4)nn13)CCCC2	.	.	7.4%	-49.3%	i	10µM*
c1ccc2c(Nc3nc(N4CCOCC4)c4ccccc4n3)cccc2c1	20.6µM*	14.6µM*	?	-38.5%	i	25.1µM*
CCC(C)n1c(SCc2ccc(F)cc2Cl)nc2ccsc2c1=O (stereo unspecified)	.	.	.	-2.1%	.	1.1%
COc1ccc(-n2sc3ccc(F)cc3c2=O)cc1	?	?	?	-64.7%	25.1µM*	?
O=C(NC1(Cc2ccccc2)CCN(Cc2ccc(-c3ccccc3)cc2)C1=O)c1ccccc1 (stereo unspecified)	?	?	?	-24.9%	31.6µM*	?
SMILES	HT1080-NT tox	HT1080 IDH1KD tx	ATXN2 expr inh	HepG2 tox	ATXN viability	TGFb SMAD3 inh
Nc1nc2ccccc2n1Cc1ccc(F)cc1	.	.	-16.5%	.	i	.
CCc1nc2c(OCCC3CCCCC3)cccn2c1N(C=O)Cc1ccccc1	?	?	?	-95.2%	?	?
O=C(CSc1nnc(Cc2cccs2)n1-c1ccccc1)Nc1ccc2c(c1)OCCO2	-3.5%	-0.5%	1.4%	5.2%	i	7.0%
CC(CCc1ccccc1)NC(=O)CSc1n[nH]c(-c2ccc(F)cc2)n1 (stereo unspecified)	.	.	.	-19.9%	.	11.2µM*
Cc1cc(C)c(S(=O)(=O)/N=C2/C=C(SCC(=O)O)C(=O)c3ccccc32)cc1C	?	?	?	-105.3%	?	?
Nc1ncn([C@@H]2O[C@H](CO)[C@@H](O)[C@@H]2O)c(=O)n1	.	.	5.44µM*	.	.	.
CCc1nonc1NC(=O)c1oc2ccc(F)cc2c1C	2.3%	-0.8%	15.8%	12.9%	i	7.5%
Cc1ccc(C(=O)CSc2nc(C)cc(SCc3nnc(-c4ccccc4)o3)n2)cc1	17.2%	27.1%	0.9%	-5.6%	i	-4.5%
CCOC(=O)c1c(C)nc2ccc(Cl)cc2c1-c1ccccc1	-22.0%	?	-37.1%	-37.6%	i	?
C#CCOCCOCCOCCNc1nc(N2CCN(C(=O)CCCCCCCCCCNC(=O)Cn3cc(C[C@@H](C)O)nn3)CC2)nc(N2CCN(C(=O)CCCCCCCCCCNC(=O)[C@@H]([C@H](C)CC)n3cc(CCCCCN)nn3)CC2)n1	18.4µM*	23.1µM*	20µM*	-113.1%	.	10µM*
S=C(NCCN1CCOCC1)N/N=C/c1cccs1	2.9%	15.5%	.	8.91µM*	5.01µM*	4.47µM*
CCOc1cc2c3c(c1)C1(Nc4ccccc4S1)C(=O)N3C(C)(C)CC2C (stereo unspecified)	?	?	-11.8%	-34.6%	i	12.6µM*

Assay outcomes from PubChem.
